In the library only some 7.3% were active in any assay of this set; here they are far more common.
ELG1 genotoxic: qHTS screen for small molecules that induce genotoxicity in human embryonic kidney (HEK293T) cells expressing luciferase-tagged ELG1. HEK293T ELG1-luciferase reporter, luminescence, 16 h. Potency, µM (doses to about 46 µM), inactives show top-dose activity change, positive = activation, hits mostly activators. hit rate 1.3% among 330,000. AID 504466, 2011; note: % of control where 0% means no effect; nearly all actives have a fitted effect of over 60% in size
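After overnight (16 hr) compound treatment at 37 °C, ELG1-luciferase HEK293T cells were lysed with ONE-Glo; luminescence quantified 30 min later at room temperature.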
NPC1 prom act: qHTS Assay for NPC1 Promoter Activators; Huh7 NPC1 promoter luciferase reporter, 24 h; Potency, µM (series often up to 9.22 µM), for inactives: top-dose activation, usual class: activators; hit rate 2.4% among 320,000; note: % of control where 0% means no effect; nearly all actives have a fitted effect of over 60% in size
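Quantitative HTS used a cell-based reporter: Huh7 cells stably bearing the NPC1 promoter upstream of luciferase were treated with compounds for 24 h, and promoter activation was read as luminescence.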
Rab9 promoter act: qHTS Assay for Rab9 Promoter Activators; hit rate 2.8% among 320,000; AID 485297, 2010; Huh7 Rab9 promoter-luciferase reporter, luminescence, 24 h; Potency, µM (top dose mostly 9.22 µM), inactives show at the top dose activation, negative = inhibition, most hits filed as activators; note: % of control where 0% means no effect; nearly all actives have a fitted effect of over 60% in size
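Cell-based reporter: Huh7 stable for Rab9 promoter-driven luciferase, plated in reduced-serum medium with 10% FBS at 1500 cells/well, compound-treated 24 h at 37 °C, luminescence read after 10 min reagent.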
FLuc modulator: qHTS profiling assay for firefly luciferase inhibitor/activator using purifed enzyme and Km concentrations of substrates (counterscreen for miR-21 project). Luciferin 4-monooxygenase (Photinus pyralis), P08659. purified FLuc, Km substrates, luminescence inhibition. Potency, µM (top dose mostly 57.5 µM), without a hit: at the highest dose activity change, negative = inhibition, usual class: inhibitors. hit rate 6.9% among 360,000;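 note: plate controls were vehicle for no effect and reference inhibitor for full effect; nearly all actives have a fitted effect of over 55% in size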
Target sequence (P08659 whole entry, looked up): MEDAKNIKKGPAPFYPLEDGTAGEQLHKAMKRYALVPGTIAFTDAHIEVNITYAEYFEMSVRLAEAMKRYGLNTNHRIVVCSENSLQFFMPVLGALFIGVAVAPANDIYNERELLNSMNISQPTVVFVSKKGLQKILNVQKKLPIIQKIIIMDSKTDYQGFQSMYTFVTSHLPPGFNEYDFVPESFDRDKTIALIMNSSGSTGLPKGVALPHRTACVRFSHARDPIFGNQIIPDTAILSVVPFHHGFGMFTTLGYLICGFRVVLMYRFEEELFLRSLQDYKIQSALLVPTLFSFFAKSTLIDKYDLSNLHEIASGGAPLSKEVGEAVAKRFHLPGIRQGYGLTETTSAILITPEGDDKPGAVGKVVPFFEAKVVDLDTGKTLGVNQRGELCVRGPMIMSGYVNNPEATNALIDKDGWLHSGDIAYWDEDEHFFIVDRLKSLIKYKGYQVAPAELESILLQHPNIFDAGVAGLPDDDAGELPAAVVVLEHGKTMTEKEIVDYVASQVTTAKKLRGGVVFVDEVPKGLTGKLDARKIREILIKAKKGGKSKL
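Biochemical qHTS of compounds, final roughly 60 µM downward over six points, against 10 nM purified firefly luciferase using Km concentrations of substrates (10 uM D-luciferin, 10 uM ATP) in Tris acetate pH 7.5 buffer; luminescence output.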
SMN2 splice up: qHTS Assay for Enhancers of SMN2 Splice Variant Expression; Potency, µM (series often up to 46.1 µM), without a hit: at the highest dose activity change, positive = activation, most hits filed as activators; AID 1458, 2008; HEK293 SMN2-luciferase splicing reporter, luminescence, 30-36 h; hit rate 2.8% among 210,000; note: % of control where 0% means no effect; nearly all actives have a fitted effect of over 55% in size
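qHTS luciferase splicing reporter: luminescence rises when SMN2 exon 7 is included in transfected HEK293 cells. Compound exposure lasted 30-36 h at 37C, with 4.5 mM final sodium butyrate as control, followed by a ONE-Glo read.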
Luc counter: Counterscreen for Luciferase (Kinase-Glo TM) Inhibition. Luciferin 4-monooxygenase (Photuris pensylvanica), Q27757. Kinase-Glo luciferase, ATP luminescence, 8 min. Potency, µM (top dose mostly 38.3 µM), inactives show top-dose activity change, negative = inhibition, actives largely listed as inhibitors. hit rate 0.28% among 200,000; note: % is set by controls: 0 for no effect and ±100 for the full control effect; nearly all actives have a fitted effect of over 60% in size
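Recombinant Kinase-Glo luciferase, 10 uM ATP (linear range), luciferin; imidazole pH 7.2 / KCl / MgCl2 / Tween / BSA buffer; 8 min RT; luminescence.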
The depositor's hits bear a star; u = inconclusive; x = no result given; [ ] = dose if it differs, or a comment. Calls come from the whole dose curve; as a rule, active = well fitted curve in the direction sought with a large enough effect; inconclusive = small, poorly fitted or top-dose-only effect, or another doubt; inactive = no such curve, though single readings can be large; an effect the other way counts as inactive or inconclusive. Potency is the fitted concentration of half-maximal effect.

SMILES	ELG1 genotoxic	NPC1 prom act	Rab9 promoter act	FLuc modulator	SMN2 splice up	Luc counter
c1ccn2cc(CSc3nnc4ccccn34)nc2c1	10.3µM*	3.55µM*	1µM*	13.5µM*	17.1%	-14.6%
O=C(CCc1ccccc1)Nc1nc2c(F)cc(F)cc2s1	14.1%	u	16.7%	16.9µM*	x	x
COc1cccc(NC(=O)Nc2nnc(N3C(C)CCCC3C)s2)c1 (stereo unspecified)	-5.3%	28.6%	22.7%	21.3µM*	x	x
COc1ccc(-c2cc(C(=O)Nc3nc4ccccc4s3)c3ccccc3n2)cc1OC	-3.7%	-1.7%	-0.5%	16.9µM*	-34.5%	-3.5%
COc1ccc(-n2nnnc2-c2cccnc2)cc1	-0.1%	-1.0%	-2.7%	-0.9%	7.6%	-2.8%
COc1ccc(-c2nnc(SCC(=O)/C(C#N)=C(\C)N)o2)cc1	1.03µM*	0.708µM*	25.6%	0.953µM*	4.47µM*	-4.8%
CCc1ccc2c(c1)NC(c1ccc(C)cc1)=NC(c1cccs1)=N2	x	x	x	u	11.4%	x
O=C(c1ccc(F)cc1)N1CCC(c2ccccc2)C1 (stereo unspecified)	u	4.47µM*	u	u	x	x
CC(C)[C@@H](C(=O)NCC1CCCO1)N1C(=O)N2CCc3c([nH]c4ccccc34)[C@@]2(C)C1=O (stereo partly specified)	-0.1%	0.6%	-0.4%	1.4%	x	x
Cc1cccc(C(=O)Nc2sc3c(c2C(=O)Nc2ccccc2)CCC3)c1	x	x	x	u	-12.3%	x
Cc1cc(=O)oc2cc(NC(=O)c3cc4ccccc4o3)ccc12	u	u	21.2%	-17.0%	7.2%	-7.2%
O=C(O)c1ccc(NS(=O)(=O)c2cc(Cl)ccc2Cl)cc1	2.7%	-4.9%	4.4%	5.1%	x	x
COc1cc(Cl)ccc1OCc1cc(C(=O)N(C)Cc2cccc3cnccc23)no1	-15.5%	u	u	13.5µM*	x	x
Cn1c(O)c(N=Nc2ccccc2)c2ccccc21	3.2%	-1.2%	-2.4%	26.9µM*	x	x
CCCN1CCN(C(=O)c2ccccc2-c2nc3ccccc3s2)CC1	0.3%	2.0%	-1.1%	1.3%	10.3%	0.2%
CCC(=O)Nc1cccc(-c2ccc(N3CCC(C)CC3)nn2)c1	0.731µM*	0.316µM*	0.316µM*	0.135µM*	x	x
COc1ccc(S(=O)(=O)N2CCC(C(N)=O)(N3CCCCC3)CC2)cc1	-6.1%	-0.3%	-0.7%	0.6%	6.0%	-0.7%
O=C(O)CCSc1ccc2ccccc2n1	8.7%	-0.2%	3.2%	23.9µM*	-8.9%	-8.8%
Cc1cc(C)c2oc(-c3ccc(C)c(NC(=O)/C=C/c4ccco4)c3)nc2c1	x	x	x	21.3µM*	-8.6%	x
O=c1[nH][nH]cc1C=Nc1cc(Cl)ccc1O	0.0%	-11.7%	-7.4%	-1.7%	40.8%	-0.9%
COc1cc(SC)ccc1C(=O)NCCOc1ccc(F)cc1	20.6µM*	u	u	5.36µM*	14.1µM*	-1.2%
C#CCOCCOCCOCCNc1nc(N2CCOCC2)nc(N2CCN(C(=O)[C@H](CCCCN)n3cc([C@@H](N)CO)nn3)CC2)n1	1.7%	-5.4%	3.6%	-2.3%	x	x
O=C(Nc1ccc(F)cc1)/C(Cl)=C/c1ccccc1	u	3.98µM*	2.51µM*	1.2µM*	14.1µM*	-15.0%
O=S(=O)(/N=C(/Nc1nc2ccccc2s1)c1ccccc1)c1ccc(F)cc1	14.5%	12.6%	u	19µM*	x	x
COc1ccc(CNC(=O)Nc2ccc(C)cc2C)cc1	2.8%	5.2%	-2.3%	-3.3%	12.9%	-1.5%
SMILES	ELG1 genotoxic	NPC1 prom act	Rab9 promoter act	FLuc modulator	SMN2 splice up	Luc counter
CC(=O)NC(C)c1ccc(C(=O)CSc2nnc(C3CC3)n2C2CC2)cc1 (stereo unspecified)	3.6%	0.5%	2.0%	x	x	x
COc1ccccc1NC(=O)Nc1nc(CC(=O)N2CCN(c3ccccc3OC)CC2)cs1	-10.9%	-11.9%	-0.9%	16.9µM*	x	x
COCCCNc1ncnc2c1cnn2-c1ccc(C)cc1C	4.2%	0.2%	-5.6%	-17.2%	29.2%	1.0%
COc1ccc(-c2nc(SCC(=O)NC3CCCC3)c(-c3ccccc3)[nH]2)cc1OC	x	x	x	19µM*	9.5%	x
CCN(CC)CC#CC(C)OCOCC#CCOC (stereo unspecified)	-0.5%	-0.8%	-2.6%	0.6%	-12.1%	0.9%
O=C(Nc1ccc(Cl)cc1Cl)c1ccc2c(c1)OCCO2	u	0.398µM*	0.316µM*	0.301µM*	x	x
CCC(C)c1ccc(NC(=O)c2cccnc2)cc1 (stereo unspecified)	u	2.82µM*	2.51µM*	12µM*	12.6µM*	-1.4%
COc1ccc(OC)c(Nc2ncnc3c2cnn3-c2ccc(C)cc2)c1	x	x	x	-14.5%	x	x
COc1cccc2c(=O)c(C(=O)NCc3cccs3)c[nH]c12	u	u	3.55µM*	9.53µM*	u	-2.7%
COc1ccc(N/C=C2/CCCCC2=O)cc1	2.8%	u	u	15.1µM*	42.0%	-26.8%
O=C(CN1C(=O)c2ccccc2S1(=O)=O)c1ccccc1F	4.7%	u	u	10.7µM*	x	x
Nc1nn(-c2ccccc2)nc1C(=O)OCc1ccccc1F	5.9%	0.6%	15.2%	16.9µM*	15.5%	-0.6%
COC(=O)c1c(-c2ccc(C)cc2)csc1NC(=O)c1c(-c2ccccc2)noc1C	-2.3%	-2.0%	-1.1%	0.3%	68.3%	3.4%
CCC(Oc1ccccc1OC)C(=O)Nc1ccc2c(c1)n(C)c(=O)n2C (stereo unspecified)	14.6%	-4.8%	-3.5%	0.0%	x	x
CC(C)c1ccc(OC(=O)c2ccc3c(=O)n4c(nc3c2)CCC4)cc1	u	0.0%	2.7%	12µM*	x	x
CC(C)c1ccc(CNc2nc(-c3ccco3)nn2S(=O)(=O)c2ccc(F)cc2)cc1	x	x	x	1.9%	x	x
CCC(CC)C(=O)Nc1cccc(C(=O)Nc2nnc(C)s2)c1	-0.5%	0.8%	-1.7%	-3.5%	-6.5%	3.9%
CCC(=O)c1ccc(OCC(=O)Nc2cc(S(=O)(=O)N3CCCCC3)ccc2N2CCN(CC)CC2)cc1	-9.2%	-5.5%	-1.6%	-4.9%	x	x
COc1cc(NC(=O)C2CC(=O)N(Cc3ccco3)C2)c(OC)cc1Cl (stereo unspecified)	3.0%	-2.1%	1.5%	-1.3%	x	x

Compound activity as filed in PubChem.
